{"source": "paper PMC12820563", "about": "“FoxP3 forms a head-to-head dimer in vivo and stabilizes its multimerization on adjacent microsatellites”", "note": "Over roughly 16,000 sequences, “rpm ratio (pull-down/input)” has its median near 0.94; the highest 2% begin near 1.7. For the sample, the highest values were picked, then their nearest neighbours and some sequences at random.", "data": [{"target": "T1, MBP-FoxP1dN (Mus musculus, UniProt P58462 326-579)", "T1 sequence": "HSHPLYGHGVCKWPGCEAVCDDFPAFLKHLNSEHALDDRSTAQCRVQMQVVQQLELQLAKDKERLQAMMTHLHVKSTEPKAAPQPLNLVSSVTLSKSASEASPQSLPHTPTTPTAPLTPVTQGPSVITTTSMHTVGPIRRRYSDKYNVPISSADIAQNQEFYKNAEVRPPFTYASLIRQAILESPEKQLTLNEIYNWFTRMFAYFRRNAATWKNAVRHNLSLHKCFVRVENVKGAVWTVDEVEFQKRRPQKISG", "assay": "PD-seq (MBP pull-down with sequencing); 20 mM Tris-HCl pH 7.5, 100 mM NaCl, 1.5 mM MgCl2, 0.4 uM protein, 0.1 uM dsDNA library, 30 min, room temperature, amylose pull-down; high values mean tight binding", "conditions": "protein: recombinant; tags: His6-MBP; chain copies: 2; dsDNA, one strand shown", "method_in_brief": "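A degenerate double-stranded DNA library, filled in with Klenow, was added at 0.1 µM to 0.4 µM His6-MBP-tagged mouse FoxP3 or FoxP1 fragment lacking the N-terminus, expressed in E. coli. Incubation lasted 30 min at room temperature in Tris pH 7.5 buffer with NaCl and MgCl2, after which complexes were collected on amylose resin, washed three times, digested with proteinase K to free the DNA, barcoded by PCR and sequenced by Illumina. Binding is the pooled-replicate reads-per-million enrichment of pull-down over input.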", "values": [{"sequence": "GATGATTGTTCTCCCAGCTGATGAATTTGCATTATCGAGTAAACAAATTTTCCTAATCTTTCTGTTCAAGCGCCATCTAC", "binding signal": "1.49 RPM ratio (pull-down/input)"}, {"sequence": "GATGATTGTTCTCCCAGCTGATGAATTTCTGTTATCGAGTAAACAAATTTTCCTAATCTTTCTGTTCAAGCGCCATCTAC", "binding signal": "1.69 RPM ratio (pull-down/input)"}, {"sequence": "GATGATTGTTCTCCCAGCTGATGAATTAGGTTCATCGAGTAAACAAATTTTCCTAATCTTTCTGTTCAAGCGCCATCTAC", "binding signal": "0.921 RPM ratio (pull-down/input)"}, {"sequence": "GATGATTGTTCTCCCAGCTGATGAATTGTGAAGCTCGAGTAAACAAATTTTCCTAATCTTTCTGTTCAAGCGCCATCTAC", "binding signal": "0.905 RPM ratio (pull-down/input)"}, {"sequence": "GATGATTGTTCTCCCAGCTGATGAATTGTCACAGTCGAGTAAACAAATTTTCCTAATCTTTCTGTTCAAGCGCCATCTAC", "binding signal": "1.08 RPM ratio (pull-down/input)"}, {"sequence": "GATGATTGTTCTCCCAGCTGATGAATTCAATGCGTCGAGTAAACAAATTTTCCTAATCTTTCTGTTCAAGCGCCATCTAC", "binding signal": "1.05 RPM ratio (pull-down/input)"}, {"sequence": "GATGATTGTTCTCCCAGCTGATGAATTCCAGGGTTCGAGTAAACAAATTTTCCTAATCTTTCTGTTCAAGCGCCATCTAC", "binding signal": "0.729 RPM ratio (pull-down/input)"}, {"sequence": "GATGATTGTTCTCCCAGCTGATGAATTCATATTTTCGAGTAAACAAATTTTCCTAATCTTTCTGTTCAAGCGCCATCTAC", "binding signal": "1.74 RPM ratio (pull-down/input)"}, {"sequence": "GATGATTGTTCTCCCAGCTGATGAATTGGTCCCATCGAGTAAACAAATTTTCCTAATCTTTCTGTTCAAGCGCCATCTAC", "binding signal": "0.976 RPM ratio (pull-down/input)"}, {"sequence": "GATGATTGTTCTCCCAGCTGATGAATTGTTTAGTTCGAGTAAACAAATTTTCCTAATCTTTCTGTTCAAGCGCCATCTAC", "binding signal": "1.94 RPM ratio (pull-down/input)"}, {"sequence": "GATGATTGTTCTCCCAGCTGATGAATTGGTACCTTCGAGTAAACAAATTTTCCTAATCTTTCTGTTCAAGCGCCATCTAC", "binding signal": "0.97 RPM ratio (pull-down/input)"}, {"sequence": "GATGATTGTTCTCCCAGCTGATGAATTTTATGTATCGAGTAAACAAATTTTCCTAATCTTTCTGTTCAAGCGCCATCTAC", "binding signal": "1.71 RPM ratio (pull-down/input)"}, {"sequence": "GATGATTGTTCTCCCAGCTGATGAATTTCCAATATCGAGTAAACAAATTTTCCTAATCTTTCTGTTCAAGCGCCATCTAC", "binding signal": "1.02 RPM ratio (pull-down/input)"}, {"sequence": "GATGATTGTTCTCCCAGCTGATGAATTTTGAATATCGAGTAAACAAATTTTCCTAATCTTTCTGTTCAAGCGCCATCTAC", "binding signal": "1.07 RPM ratio (pull-down/input)"}, {"sequence": "GATGATTGTTCTCCCAGCTGATGAATTTCTGTGGTCGAGTAAACAAATTTTCCTAATCTTTCTGTTCAAGCGCCATCTAC", "binding signal": "0.924 RPM ratio (pull-down/input)"}, {"sequence": "GATGATTGTTCTCCCAGCTGATGAATTAGCCGTATCGAGTAAACAAATTTTCCTAATCTTTCTGTTCAAGCGCCATCTAC", "binding signal": "0.934 RPM ratio (pull-down/input)"}, {"sequence": "GATGATTGTTCTCCCAGCTGATGAATTATAACCCTCGAGTAAACAAATTTTCCTAATCTTTCTGTTCAAGCGCCATCTAC", "binding signal": "0.997 RPM ratio (pull-down/input)"}, {"sequence": "GATGATTGTTCTCCCAGCTGATGAATTAGTGTCGTCGAGTAAACAAATTTTCCTAATCTTTCTGTTCAAGCGCCATCTAC", "binding signal": "0.949 RPM ratio (pull-down/input)"}, {"sequence": "GATGATTGTTCTCCCAGCTGATGAATTAAGCTTATCGAGTAAACAAATTTTCCTAATCTTTCTGTTCAAGCGCCATCTAC", "binding signal": "1.03 RPM ratio (pull-down/input)"}, {"sequence": "GATGATTGTTCTCCCAGCTGATGAATTCTTTTCATCGAGTAAACAAATTTTCCTAATCTTTCTGTTCAAGCGCCATCTAC", "binding signal": "1.07 RPM ratio (pull-down/input)"}, {"sequence": "GATGATTGTTCTCCCAGCTGATGAATTCCTCAGATCGAGTAAACAAATTTTCCTAATCTTTCTGTTCAAGCGCCATCTAC", "binding signal": "0.761 RPM ratio (pull-down/input)"}, {"sequence": "GATGATTGTTCTCCCAGCTGATGAATTACCTACCTCGAGTAAACAAATTTTCCTAATCTTTCTGTTCAAGCGCCATCTAC", "binding signal": "0.913 RPM ratio (pull-down/input)"}, {"sequence": "GATGATTGTTCTCCCAGCTGATGAATTTGGGGTGTCGAGTAAACAAATTTTCCTAATCTTTCTGTTCAAGCGCCATCTAC", "binding signal": "0.832 RPM ratio (pull-down/input)"}, {"sequence": "GATGATTGTTCTCCCAGCTGATGAATTGATCTTATCGAGTAAACAAATTTTCCTAATCTTTCTGTTCAAGCGCCATCTAC", "binding signal": "1.08 RPM ratio (pull-down/input)"}, {"sequence": "GATGATTGTTCTCCCAGCTGATGAATTTGTTATATCGAGTAAACAAATTTTCCTAATCTTTCTGTTCAAGCGCCATCTAC", "binding signal": "1.5 RPM ratio (pull-down/input)"}, {"sequence": "GATGATTGTTCTCCCAGCTGATGAATTATCCATTTCGAGTAAACAAATTTTCCTAATCTTTCTGTTCAAGCGCCATCTAC", "binding signal": "0.915 RPM ratio (pull-down/input)"}, {"sequence": "GATGATTGTTCTCCCAGCTGATGAATTAAACAGGTCGAGTAAACAAATTTTCCTAATCTTTCTGTTCAAGCGCCATCTAC", "binding signal": "1.21 RPM ratio (pull-down/input)"}, {"sequence": "GATGATTGTTCTCCCAGCTGATGAATTCTCTCTTTCGAGTAAACAAATTTTCCTAATCTTTCTGTTCAAGCGCCATCTAC", "binding signal": "0.917 RPM ratio (pull-down/input)"}, {"sequence": "GATGATTGTTCTCCCAGCTGATGAATTTGATGTATCGAGTAAACAAATTTTCCTAATCTTTCTGTTCAAGCGCCATCTAC", "binding signal": "1.25 RPM ratio (pull-down/input)"}, {"sequence": "GATGATTGTTCTCCCAGCTGATGAATTGAAAACATCGAGTAAACAAATTTTCCTAATCTTTCTGTTCAAGCGCCATCTAC", "binding signal": "1.8 RPM ratio (pull-down/input)"}, {"sequence": "GATGATTGTTCTCCCAGCTGATGAATTGTGTGTATCGAGTAAACAAATTTTCCTAATCTTTCTGTTCAAGCGCCATCTAC", "binding signal": "1.92 RPM ratio (pull-down/input)"}]}]}
